Source: PubChem BioAssay
Rtt109 Vps75 = inhibitors of C. albicans Rtt109/Vps75 HAT, primary screen, biochemical, ThioGlo CoA-SH fluorescence, plate reader. AID 540336, 2011. inhibition, % at 34.9 µM. hit rate 0.16% among 330,000. Histone acetyltransferase RTT109 (Candida albicans (strain SC5314 / ATCC MYA-2876)), …. purified Rtt109/Vps75, 4 h;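 active = inhibition of at least 50% in every replicate; inconclusive = best replicate reaches 50% inhibition but some replicates fall short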
Rce1 inhib = yeast Rce1p protease inhibitors, primary screen, biochemical, fluorescence, cell-free homogeneous; CAAX prenyl protease 2 (Saccharomyces cerevisiae (strain ATCC 204508 / S288c)), Q03530; yeast membranes, quenched prenylated peptide cleavage fluorescence; calls only; hit rate 0.27% among 290,000;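 active = fall in fluorescence gain of 50% or more versus controls, with final raw signal at or below 3038400; inconclusive = same 50% fall but final raw signal above 3038400; inactive = fall in fluorescence gain under 50%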;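 note: plate controls were neutral control wells for no effect and wells lacking membranes for full effect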
Target sequence (Q03530 whole entry, looked up): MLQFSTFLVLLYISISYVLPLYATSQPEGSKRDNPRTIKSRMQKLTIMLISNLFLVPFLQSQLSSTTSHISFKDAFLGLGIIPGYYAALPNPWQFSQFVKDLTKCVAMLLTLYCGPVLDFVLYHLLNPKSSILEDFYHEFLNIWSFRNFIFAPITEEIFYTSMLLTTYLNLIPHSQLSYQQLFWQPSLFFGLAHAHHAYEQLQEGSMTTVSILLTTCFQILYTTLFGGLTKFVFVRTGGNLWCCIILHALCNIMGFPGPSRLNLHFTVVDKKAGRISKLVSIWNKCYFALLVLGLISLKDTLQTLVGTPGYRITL
GRK2 inh = compounds blocking aptamer binding on GRK2 – biochemical, human GRK2, bead flow cytometry, HTS, primary screen | hit rate 0.59% among 330,000 | inhibition of aptamer binding, % at 10 µM | FAM-aptamer displacement from GRK2 | AID 488847, 2010 | Beta-adrenergic receptor kinase 1 (Homo sapiens), P25098;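 active = inhibition of aptamer binding above 40%, roughly 3 SD of noise, on plates passing a quality check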;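 note: median bead fluorescence of bound FAM aptamer so fluorescent compounds give negative values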
HDAC3 inhib = HDAC3 deacetylase inhibitors, primary screen, biochemical, fluorescence, cell-free homogeneous | inhibition, % at 8.3 µM | recombinant HDAC3, fluorogenic peptide/trypsin coupled | hit rate 0.15% among 320,000; in the data active = inhibition above about 26%, passing the limit was not always enough; inconclusive = no clear call, values can overlap the other calls
ALR H2O2 inh = inhibitors of human ALR sulfhydryl oxidase, primary screen, biochemical, H2O2 detection, HRP-luminol luminescence, single point; AID 485317, 2010; purified ALR, DTT oxidation; inhibition, % (no concentration beside the values); hit rate 3.8% among 290,000;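 active = mean replicate inhibition above about 79%, with every replicate also reaching it, limit read from the data; inconclusive = only one of the two criteria met; inactive = mean below limit and not every replicate reaching it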
Target sequence (P55789 whole entry, looked up): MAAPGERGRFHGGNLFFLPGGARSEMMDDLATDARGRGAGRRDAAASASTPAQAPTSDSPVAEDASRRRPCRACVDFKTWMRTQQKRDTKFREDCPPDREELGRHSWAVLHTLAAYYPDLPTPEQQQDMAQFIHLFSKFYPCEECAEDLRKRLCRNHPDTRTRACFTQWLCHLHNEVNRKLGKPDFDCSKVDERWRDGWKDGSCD
Efflux pump mplx = inhibitors of Candida efflux pumps in yeast, primary screen, S. cerevisiae, Nile Red, multiplex; S. cerevisiae Candida pump triplex; inhibition, % at 10 µM; hit rate 0.44% among 330,000; AID 485275, 2010;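 active = plate passing quality check with inhibition over a set limit, or well fluorescence over plate mean plus 4 SD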;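 note: Nile Red retained in pooled yeast measured as flow cytometry median fluorescence; 0% = buffer negative control and 100% = Enniatin B positive control; higher means more Nile Red kept so more efflux inhibition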
GRK2 inh confirm = GRK2 aptamer-displacing inhibitors, retest, confirmation, biochemical, cherry pick 1, bead flow cytometry. bead-bound GRK2, FAM-aptamer displacement. shares compounds with GRK2 inh. hit rate 4% among 2,000. AID 504451, 2011. aptamer displacement, % at 10 µM;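 active = aptamer displacement above 40%, near three times the noise of non-fluorescent compounds, on plates passing quality checks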;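 note: negative values mostly reflect intrinsic compound fluorescence rather than true enhancement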
Aptamer quench = fluorescent aptamer quenching in GRK2 counter-screen dose response. shares compounds with GRK2 inh. Fluorescent RNA aptamer beads, flow cytometry; hits give high values. fluorescence change (kMESF span), kMESF (test concentration not listed). 110 tested, under 10 active;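 active = compounds whose bead fluorescence drops by more than 37 kMESF across the dose range, marking them as dye quenchers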
Aptamer quench SP = counter-screen for GRK2 aptamer inhibitors: fluorescent aptamer quenchers. shares compounds with GRK2 inh. Carboxyfluorescein RNA aptamer on beads, flow cytometry quenching; hits give low values. fluorescence response (% of DMSO), % at 10 µM. 2,000 tested, under 10 active. AID 504580;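 active = compounds that quench the bead-bound fluorescent RNA probe, cutting fluorescence to under half of the solvent control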;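 note: counterscreen run without GRK2 so only probe quenching by compound is measured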
GRK2 confirm 2 = GRK2 aptamer-displacing inhibitors, hit retest, confirmation, biochemical, cherry pick 2, bead flow cytometry; shares compounds with GRK2 inh; bead-bound GRK2, FAM-aptamer displacement; inhibition of aptamer binding, % at 10 µM; 360 tested, under 10 active; AID 504782, 2011;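 active = inhibition of aptamer binding above 40%, about triple the noise seen with nonglowing compounds, on plates passing quality control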;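 note: negative values mostly come from compounds that fluoresce themselves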
FAM quench SP = counter-screen for GRK2 binding hits: quenchers of fluorescent RNA aptamer; shares compounds with GRK2 inh; carboxyfluorescein RNA aptamer beads, flow cytometry quenching; hits give low values; fluorescence response vs DMSO, % at 10 µM; 360 tested, under 10 active; AID 588494;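 active = response vs DMSO under 50%, meaning signal dropped by over half, treated as fluorescence quencher; inconclusive = no clear call, values can overlap the other calls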;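 note: labelled aptamer on streptavidin beads without GRK2 as a quench counter-screen; 100% = bead fluorescence of DMSO wells and lower means quenching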
FAM quench PS1 = quenchers of FAM-labeled RNA aptamer fluorescence, dose response, artefact control for GRK2 aptamer binding project, biochemical, powder set 1, flow cytometry; shares compounds with GRK2 inh; Bead-bound FAM RNA aptamer fluorescence quenching; hits give low values; fluorescence ratio to DMSO, % at 11.1 µM; 35 tested, under 10 active; AID 588496, 2011;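 active = compounds that dim the fluorescent label, raw bead signal shifting by over 33 units between lowest and highest dose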
* = called active by the depositor; i = inactive; u = inconclusive; x = not tested or not shown. This is a sample that favours compounds with a hit; in the whole collection about 4.5% have one here.

SMILES	Rtt109 Vps75	Rce1 inhib	GRK2 inh	HDAC3 inhib	ALR H2O2 inh	Efflux pump mplx	GRK2 inh confirm	Aptamer quench SP	others
O=C(COC(=O)CCN1C(=O)C2CC=CCC2C1=O)Nc1ccc([N+](=O)[O-])cc1 (centres undefined)	-1.0	x	0.0	10.6	-0.8	0.2	x	x
Cc1ccccc1C(=O)N1CC(=O)Nc2ccc(F)cc2C1c1ccccc1 (centres undefined)	-2.9	i	1.0	-1.0	-0.4	-0.1	x	x
COc1ccc(C(=O)OC(C)C(=O)NC(C)CCc2ccccc2)cc1OC (centres undefined)	0.1	i	0.0	0.9	0.1	0.1	x	x
COc1cc(C(=O)N2CCN(c3cccc(C)c3C)CC2)cc(OC)c1OC	13.1	i	0.0	-5.3	-50.9	0.0	x	x
COC(=O)[C@H](Cc1ccccc1)NC(=O)N1CCCCCC1	7.2	i	0.0	-9.3	-3.9	-0.1	-13.1	196.0
CCCCCc1cccnc1	9.5	i	64.0*	x	-1.2	-0.2	-1.1	95.7
O=C(NCc1ccccc1)c1cccc(COc2ccccc2Cl)c1	3.0	i	1.0	3.9	-2.4	0.2	-4.3	101.2
CCc1ccc2oc(C(=O)NCC(c3ccc(OC)cc3)N3CCCCC3)c(C)c2c1 (centres undefined)	-5.9	i	0.0	3.9	-12.5	-0.1	x	x
CCC1CCCCN1CCCNC(=O)C1CCN(S(=O)(=O)N2CCCCC2)CC1 (centres undefined)	2.9	i	15.0	-1.6	-3.5	0.1	-41.2	111.8
Cc1cccc(NC(=O)CCC(=O)N/N=C/c2ccc(O)cc2O)c1	4.4	i	56.0*	u	57.7	-0.2	1.5	104.8
O=C(c1ccco1)N(CCCN1CCOCC1)c1nc(-c2ccc(Cl)cc2)cs1	x	i	2.0	-1.3	-14.8	0.1	1.4	102.7
O=C(NC(NC1CCS(=O)(=O)C1)C(Cl)(Cl)Cl)c1cccc(Cl)c1 (centres undefined)	4.0	i	51.0*	0.7	-9.2	0.1	-1.4	95.3
COCCn1c(=S)[nH]c2sc3c(c2c1=O)CCC(C)C3 (centres undefined)	-0.7	i	0.0	-0.6	32.0	0.0	x	x
COc1cccc(-n2nnnc2SCC(=O)Nc2nc3c(s2)CCCC3)c1	4.4	i	0.0	-1.0	-1.2	-0.1	x	x
Cc1ccc(C(=O)N/N=C/c2cc(Br)ccc2O)cn1	1.5	x	73.0*	-6.6	-18.6	-0.2	-0.9	93.2
Cc1ccccc1Cn1nc(C)c(NC(=O)c2cc3n(n2)C(C(F)F)CC(C(F)F)N3)c1C (centres undefined)	-8.1	x	98.0*	3.5	-2.3	0.2	0.0	100.1
O=S(=O)(O)c1cc(O)c2c(O)c(N=Nc3cc(Cl)ccc3O)c(S(=O)(=O)O)cc2c1	4.9	i	99.0*	6.2	54.0	0.0	70.0*	99.5	Aptamer quench=6.6
O=C(c1ccco1)c1coc2c1cc(O)c1ccccc12	-3.6	i	0.0	2.7	-55.7	0.0	x	x
O=C(c1cc(C2CC2)on1)N1CCCC(N2CCN(c3ccc(F)cc3)CC2)C1 (centres undefined)	-16.2	i	2.0	0.9	43.0	-0.1	x	x
C/C(Cn1nnc2ccccc21)=N\OC(=O)c1ccccc1C	4.4	i	75.0*	1.0	-2.4	0.0	-17.5	95.8
COc1ccc(Cl)cc1C(=O)Nc1cccc(-c2ccc3nncn3n2)c1	x	i	60.0*	4.8	-6.5	-0.1	17.4	96.3
Oc1ccccc1-c1cc(-c2ccco2)[nH]n1	-2.5	i	1.0	-0.8	72.3	-0.1	x	x
COc1ccc(CCNC(=S)Nc2ccc(OC)cc2)cc1	x	i	52.0*	-2.7	-0.7	-0.5	-8.0	96.1
O=C(O)Cn1nnc(-c2cccs2)n1	4.4	i	89.0*	-1.3	-13.9	-0.1	-1.9	100.2
CCC(c1nnnn1Cc1ccc2c(c1)OCO2)N1CCN(CC)CC1 (centres undefined)	-1.3	i	0.0	-2.7	0.3	-0.2	x	x
SMILES	Rtt109 Vps75	Rce1 inhib	GRK2 inh	HDAC3 inhib	ALR H2O2 inh	Efflux pump mplx	GRK2 inh confirm	Aptamer quench SP	others
CC(NC(=O)COc1ccc(Oc2ccccc2)cc1)C(=O)O (centres undefined)	0.3	i	52.0*	0.5	-3.8	0.0	-2.8	107.7
Cn1c(SCC(=O)Nc2ccc(NC(=O)c3ccccc3)cc2)nnc1-c1ccncc1	-6.3	i	62.0*	-4.0	-0.7	-0.1	-1.6	98.7
Cc1c(C(=O)N2CCN(c3ccc([N+](=O)[O-])cc3)CC2)sc2ncn(CC(=O)N3CCOCC3)c(=O)c12	4.1	x	1.0	6.9	32.6	-0.1	x	x
Cc1cc(=O)oc2cc(OCC(=O)Nc3nccs3)ccc12	-24.0	i	57.0*	1.6	-1.6	0.2	-0.2	101.7
CCCNC(=O)C(Cc1ccccc1F)NC(=O)c1ccccn1 (centres undefined)	2.8	x	86.0*	1.3	-1.2	-0.2	1.4	96.4	GRK2 confirm 2=2.5;FAM quench SP=100.0
CCn1c(C)nc2cc(C(=O)N3N=C(CCOC)CC3(O)C(F)(F)F)ccc21 (centres undefined)	2.1	i	0.0	-4.4	-5.1	-0.1	x	x
COc1ccc(OC)c(Nc2nc(NCc3ccco3)c3ccccc3n2)c1	-0.5	i	46.0*	3.7	-9.4	0.2	-1.6	96.7
CC(NC(=O)c1ccc(C(C)(C)C)cc1)C(c1cccs1)N1CCOCC1 (centres undefined)	-8.5	i	53.0*	-1.8	3.9	0.0	x	x	GRK2 confirm 2=4.6;FAM quench SP=102.0
